Source: PubChem BioAssay (EPA / NIEHS)
Where “and” joins values, the source holds several entries; their conditions need not be identical. Equal values may be shown once. Results filed as inconclusive are left out. Where a structure was tested more than once in an assay, its records may differ in their call. Calls of active or inactive are those of the source. How the source made its calls: active means hit-call score of the fitted dose curve at least 0.9, where 1 is the maximum; inconclusive means response in the unintended direction; inactive means score below 0.9.

Key:
[1] = tested on: zebrafish Estrogen Receptor (ER2b), gene 317733; test: ATG_zfER2b_XSP2: Attagene TRANS-FACTORIAL Multi-Species (XSP2) HepG2 Assay for zebrafish Estrogen Receptor (ER2b) (AID 2283823);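 further: fitted upward as reporter gain over DMSO so potency reflects activation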
Summary of the method: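 Cells used were HepG2, transiently transfected with chimeric nuclear receptor-Gal4 reporter units. After 24 h of chemical treatment, reporter transcripts were amplified by RT-PCR, labelled and sized by capillary electrophoresis, with induction analysed relative to DMSO.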

[2] = molecular target: Estrogen receptor (Homo sapiens) (UniProt P03372); test: ATG_hERa_XSP2: Attagene TRANS-FACTORIAL Multi-Species (XSP2) HepG2 Assay for human Estrogen Receptor (ERa) (AID 2283827)
Estrogen receptor (Homo sapiens), sequence (P03372 whole entry, looked up, the tested form may be a part): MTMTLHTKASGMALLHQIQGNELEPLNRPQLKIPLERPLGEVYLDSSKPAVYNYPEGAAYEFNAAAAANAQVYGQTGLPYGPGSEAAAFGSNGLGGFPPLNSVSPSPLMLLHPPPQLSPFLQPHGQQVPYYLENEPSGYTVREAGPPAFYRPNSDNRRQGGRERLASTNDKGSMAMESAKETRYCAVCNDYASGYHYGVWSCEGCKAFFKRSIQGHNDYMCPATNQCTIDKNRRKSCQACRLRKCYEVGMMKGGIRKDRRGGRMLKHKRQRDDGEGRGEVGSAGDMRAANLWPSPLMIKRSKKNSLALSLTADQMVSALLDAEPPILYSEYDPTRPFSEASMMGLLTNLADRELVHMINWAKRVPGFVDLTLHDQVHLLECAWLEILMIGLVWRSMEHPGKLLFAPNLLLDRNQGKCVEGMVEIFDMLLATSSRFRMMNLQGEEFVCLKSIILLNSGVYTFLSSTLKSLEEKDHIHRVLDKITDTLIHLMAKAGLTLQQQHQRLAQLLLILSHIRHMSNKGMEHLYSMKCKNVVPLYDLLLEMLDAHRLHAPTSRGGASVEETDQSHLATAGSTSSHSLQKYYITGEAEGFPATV
Summary of the method: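 Trans-activation of exogenous human ERa-Gal4 chimera read in HepG2 as reporter transcript after 24 h exposure; medium included 3 nM 6-alpha-fluorotestosterone and 1.5 nM norgestrel. Quantified by RT-PCR with capillary electrophoresis, positive-direction fitting against DMSO.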

[3] = tested on: frog Estrogen Receptor (ER2), gene 100174814; test: ATG_frER2_XSP2: Attagene TRANS-FACTORIAL Multi-Species (XSP2) HepG2 Assay for frog Estrogen Receptor (ER2) (AID 2283828)
Summary of the method: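 Cells were transfected with reporter constructs under GAL4-UAS control, dosed with chemicals for 24 h, then lysed for RNA; the frog ER2-driven reporter mRNA was quantified by capillary electrophoresis of labeled PCR fragments, with activity fitted upward from DMSO.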

[4] = molecular target: Peroxisome proliferator-activated receptor gamma (Homo sapiens) (UniProt P37231); test: ATG_hPPARg_XSP2: Attagene TRANS-FACTORIAL Multi-Species (XSP2) HepG2 Assay for human Peroxisome Proliferator-activated Receptor gamma (PPARg) (AID 2283829);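 further: actives raise reporter mRNA above DMSO so AC50 reflects PPARg activation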
Peroxisome proliferator-activated receptor gamma (Homo sapiens), sequence (P37231 whole entry, looked up, the tested form may be a part): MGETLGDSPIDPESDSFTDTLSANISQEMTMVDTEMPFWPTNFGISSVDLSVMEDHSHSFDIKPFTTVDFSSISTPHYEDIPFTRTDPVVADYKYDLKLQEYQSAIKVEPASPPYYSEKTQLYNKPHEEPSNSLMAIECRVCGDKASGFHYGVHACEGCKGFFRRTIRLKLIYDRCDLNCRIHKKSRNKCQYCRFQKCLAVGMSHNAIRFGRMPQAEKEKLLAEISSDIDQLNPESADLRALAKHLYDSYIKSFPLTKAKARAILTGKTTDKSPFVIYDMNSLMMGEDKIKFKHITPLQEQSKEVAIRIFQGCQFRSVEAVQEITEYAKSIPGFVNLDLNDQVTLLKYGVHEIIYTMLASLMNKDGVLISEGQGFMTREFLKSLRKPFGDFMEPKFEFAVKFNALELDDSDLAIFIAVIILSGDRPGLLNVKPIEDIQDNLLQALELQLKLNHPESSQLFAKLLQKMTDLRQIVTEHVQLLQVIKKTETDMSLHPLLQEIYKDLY
Summary of the method: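 After transfecting HepG2 with GAL4-UAS reporter constructs, cells are dosed for 24 h; total RNA is reverse-transcribed, PCR-amplified, FAM-labeled, HpaI-digested and resolved by capillary electrophoresis. Activity is measured as mRNA induction relative to DMSO.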

[5] = molecular target: mouse Peroxisome Proliferator-activated Receptor gamma (PPARg), Pparg (gene 19016) (UniProt P37238); test: ATG_mPPARg_XSP2: Attagene TRANS-FACTORIAL Multi-Species (XSP2) HepG2 Assay for mouse Peroxisome Proliferator-activated Receptor gamma (PPARg) (AID 2283830);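 further: hits are gains in reporter mRNA above DMSO so AC50 marks activation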
mouse Peroxisome Proliferator-activated Receptor gamma (PPARg), Pparg (gene 19016), sequence (P37238 whole entry, looked up, the tested form may be a part): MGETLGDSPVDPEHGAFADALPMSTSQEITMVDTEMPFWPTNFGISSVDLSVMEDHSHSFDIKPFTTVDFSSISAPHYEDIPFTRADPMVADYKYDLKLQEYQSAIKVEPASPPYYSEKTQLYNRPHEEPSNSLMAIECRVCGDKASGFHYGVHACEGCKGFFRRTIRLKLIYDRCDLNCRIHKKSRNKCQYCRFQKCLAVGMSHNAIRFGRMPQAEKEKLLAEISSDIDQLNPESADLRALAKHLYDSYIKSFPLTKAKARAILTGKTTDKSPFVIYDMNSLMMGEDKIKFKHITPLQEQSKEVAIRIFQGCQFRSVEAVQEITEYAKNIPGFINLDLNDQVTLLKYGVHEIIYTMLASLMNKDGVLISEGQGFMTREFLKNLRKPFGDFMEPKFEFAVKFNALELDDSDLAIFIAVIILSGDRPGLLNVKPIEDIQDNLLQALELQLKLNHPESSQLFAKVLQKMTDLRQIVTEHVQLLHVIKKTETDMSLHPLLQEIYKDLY
Summary of the method: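 Multiplexed TRANS reporter readout: after 24 h chemical exposure of transfected HepG2 cells (with 3 nM 6-alpha-fluorotestosterone, 1.5 nM norgestrel present), RNA reverse-transcribed, amplified, 6-FAM-labelled and resolved by capillary electrophoresis; mouse PPARg-Gal4 induction scored against DMSO.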

[6] = molecular target: Nuclear receptor subfamily 1 group I member 2 (Mus musculus) (UniProt O54915); test: ATG_mPXR_XSP2: Attagene TRANS-FACTORIAL Multi-Species (XSP1) HepG2 Assay for mouse Pregnane X Receptor (PXR) (AID 2283831)
Nuclear receptor subfamily 1 group I member 2 (Mus musculus), sequence (O54915 whole entry, looked up, the tested form may be a part): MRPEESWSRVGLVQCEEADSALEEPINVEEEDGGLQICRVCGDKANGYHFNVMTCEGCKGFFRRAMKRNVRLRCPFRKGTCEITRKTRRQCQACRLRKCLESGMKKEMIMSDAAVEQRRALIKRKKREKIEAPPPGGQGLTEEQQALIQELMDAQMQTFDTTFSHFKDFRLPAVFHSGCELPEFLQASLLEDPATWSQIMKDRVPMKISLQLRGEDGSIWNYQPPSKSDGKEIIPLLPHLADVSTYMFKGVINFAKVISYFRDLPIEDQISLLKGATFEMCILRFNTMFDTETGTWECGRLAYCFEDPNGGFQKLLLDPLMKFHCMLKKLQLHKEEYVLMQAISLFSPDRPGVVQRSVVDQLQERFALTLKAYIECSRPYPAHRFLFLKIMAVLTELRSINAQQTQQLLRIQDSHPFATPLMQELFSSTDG
Summary of the method: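 Reporter transcripts were quantified by RT-PCR, FAM primer extension, HpaI digestion and capillary electrophoresis after 24 h of chemical exposure in transiently transfected HepG2 cells carrying chimeric receptor-GAL4 constructs; DMSO served as baseline.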

[7] = molecular target: zebrafish Thyroid Hormone Receptor alpha (TRa), thraa (gene 30670) (UniProt Q98867); test: ATG_zfTRa_XSP2: Attagene TRANS-FACTORIAL Multi-Species (XSP1) HepG2 Assay for zebrafish Thyroid Hormone Receptor alpha (TRa) (AID 2283832);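 further: actives raise zebrafish TRa-Gal4 reporter transcript above DMSO baseline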
zebrafish Thyroid Hormone Receptor alpha (TRa), thraa (gene 30670), sequence (Q98867 whole entry, looked up, the tested form may be a part): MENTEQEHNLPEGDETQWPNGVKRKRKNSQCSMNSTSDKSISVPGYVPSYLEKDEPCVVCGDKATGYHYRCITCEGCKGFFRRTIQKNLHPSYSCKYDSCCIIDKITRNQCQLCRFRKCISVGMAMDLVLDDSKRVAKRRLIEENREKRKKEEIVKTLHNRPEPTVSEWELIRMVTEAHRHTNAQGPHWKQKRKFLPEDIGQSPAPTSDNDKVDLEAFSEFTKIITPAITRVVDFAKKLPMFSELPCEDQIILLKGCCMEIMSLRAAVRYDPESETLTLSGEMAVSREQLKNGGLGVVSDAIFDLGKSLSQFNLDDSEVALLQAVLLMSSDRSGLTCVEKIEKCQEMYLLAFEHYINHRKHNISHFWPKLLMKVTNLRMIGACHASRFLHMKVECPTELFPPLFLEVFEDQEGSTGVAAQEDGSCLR
Method: (§1) ATG_XSP2_multi-species_TRANS is a cell-based, multiplexed assay created by modifying the existing Attagene TRANS-FACTORIAL system to include a panel of nuclear receptors from some or all the following species: human (Homo sapiens), mouse (Mus musculus), frog (Xenopus laevis), zebrafish (Danio rerio), chicken (Gallus gallus), and turtle (Chrysemys picta). The ECOTOX-FACTORIAL format uses HepG2, a human liver cell line, with measurements taken at 24 hours after chemical dosing in a 24-well plate. Xsp2 included 3 nM 6-alpha-fluorotestosterone and 1.5 nM norgestrel to stimulate the androgen receptor.ATG_zfTRa_XSP2 is one of 29 assay components measured or calculated from the ATG_XSP2_multi-species_TRANS assay. It is designed to make measurements of mRNA induction, a form of inducible reporter, as detected with fluorescence intensity signals by Reverse transcription polymerase chain reaction (RT-PCR) and Capillary electrophoresis technology.The assay endpoint ATG_zfTRa_XSP2 was analyzed in the positive analysis fitting direction relative to DMSO as the negative control and baseline of activity. Using a type of inducible reporter, measures of mRNA for gain-of-signal activity can be used to understand the reporter gene at the transcription factor-level as they relate to the gene TR. Furthermore, this assay endpoint can be referred to as a primary readout, because this assay has produced multiple assay endpoints where this one serves a reporter gene function. To generalize the intended target to other relatable targets, this assay endpoint is annotated to the nuclear receptor intended target family, where the subfamily is non-steroidal.
(§2) Human liver HepG2 cells are transiently transfected with multiple reporter transcription units (MRTUs) in 6-well plates using FuGene 6 reagent (Roche; 3 ml FuGene/1 mg DNA). The MRTU constructs are regulated by a cis-regulating element (promoter). […] A major difference between the CIS and TRANS system is that in CIS activities of endogenous TFs are measured, whereas the TRANS assay evaluates changes in activities of exogenous, chimeric NR-Gal4 proteins. […] At the end of 24 hour incubation, total RNA was isolated using TriZol reagent (Invitrogen). The isolated RNA is then reverse-transcribed using oligo(dT) primer and Mo-MLV reverse transcriptase (Invitrogen) with DNAse I (Ambion) treatment for 30 min. The one-tenth of the produced cDNA was amplified by PCR using Taq DNA polymerase (Invitrogen) and two reporter sequence-specific primers. The PCR products were fluorescently labeled by primer extension with 6-arboxyfluorescein (6-FAM) 5'-labeled reporter sequence-specific primer (2 min at 95 C, 20 s at 68 C and 10 min at 72 C) and these products were digested with 5U of HpaI (New England Biolabs) for 2h at 37 C. The fragments were purified using Qiaquick PCR columns (Qiagen), analyzed on an ABI 3130xL genetic analyzer (Applied Biosystems) with peak positions identified by using a set of X-rhodamine (ROX)-labeled MapMarker1000 molecular weight standards (BioVentures). The raw capillary electrophoresis data was processed using Attagraph software (Attagene).

[8] = tested on: zebrafish Peroxisome Proliferator-activated Receptor gamma (PPARg), gene 557037; test: ATG_zfPPARg_XSP2: Attagene TRANS-FACTORIAL Multi-Species (XSP2) HepG2 Assay for zebrafish Peroxisome Proliferator-activated Receptor gamma (PPARg) (AID 2283833);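 further: reporter mRNA from a zebrafish PPARg GAL4 chimera measured by RT-PCR and capillary electrophoresis; actives increase reporter signal over DMSO so AC50 reflects activation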
Method: as §1, with “receptor.ATG_zfPPARg_XSP2” for “receptor.ATG_zfTRa_XSP2”, “ATG_zfPPARg_XSP2” for “ATG_zfTRa_XSP2”, “PPARg.” for “TR.”
as §2

[9] = ATG_M_32_XSP2: Attagene TRANS-FACTORIAL Multi-Species (XSP2) HepG2 Assay for M19 Transcription Factor (Internal Marker) (AID 2283826)
Method: ATG_XSP2_multi-species_TRANS is a cell-based, multiplexed assay created by modifying the existing Attagene TRANS-FACTORIAL system to include a panel of nuclear receptors from some or all the following species: human (Homo sapiens), mouse (Mus musculus), frog (Xenopus laevis), zebrafish (Danio rerio), chicken (Gallus gallus), and turtle (Chrysemys picta). The ECOTOX-FACTORIAL format uses HepG2, a human liver cell line, with measurements taken at 24 hours after chemical dosing in a 24-well plate. Xsp2 included 3 nM 6-alpha-fluorotestosterone and 1.5 nM norgestrel to stimulate the androgen receptor.ATG_M_32_XSP2 is one of 29 assay components measured or calculated from the ATG_XSP2_multi-species_TRANS assay. It is designed to make measurements of mRNA induction, a form of inducible reporter, as detected with fluorescence intensity signals by Reverse transcription polymerase chain reaction (RT-PCR) and Capillary electrophoresis technology.This assay endpoint, ATG_M_32_XSP2, was analyzed in the positive analysis fitting direction relative to DMSO as the negative control and baseline of activity. […] Furthermore, this assay endpoint can be referred to as a secondary readout, because this assay has produced multiple assay endpoints where this one serves a background control function. […]
Human liver HepG2 cells are transiently transfected with multiple reporter transcription units (MRTUs) in 6-well plates using FuGene 6 reagent (Roche; 3 ml FuGene/1 mg DNA). […] A major difference between the CIS and TRANS system is that in CIS activities of endogenous TFs are measured, whereas the TRANS assay evaluates changes in activities of exogenous, chimeric NR-Gal4 proteins. […] The fragments were purified using Qiaquick PCR columns (Qiagen), analyzed on an ABI 3130xL genetic analyzer (Applied Biosystems) with peak positions identified by using a set of X-rhodamine (ROX)-labeled MapMarker1000 molecular weight standards (BioVentures). […]

[10] = tested on: frog Androgen Receptor (AR), gene 399456; test: ATG_frAR_XSP2: Attagene TRANS-FACTORIAL Multi-Species (XSP2) HepG2 Assay for frog Androgen Receptor (AR) (AID 2283824);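 further: reporter mRNA from GAL4-UAS units driven by Xenopus AR-Gal4 chimera; actives raise reporter signal above DMSO so AC50 reflects agonist-like induction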
Summary of the method: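 Reporter transcript induction, read by RT-PCR with fluorescent capillary electrophoresis, in human liver HepG2 cells carrying an exogenous Xenopus AR-Gal4 fusion and GAL4-driven reporters; chemical exposure 24 hours, activity scored upward against DMSO controls.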

Row | SMILES | AC50 [1] | AC50 [2] | AC50 [3] | AC50 [4] | AC50 [5] | outcome [6] | outcome [7] | outcome [8] | outcome [9] | outcome [4] | outcome [5] | AC50 [8] | AC50 [6] | AC50 [10] | outcome [10]
1 | CCCCc1ccc(O)cc1 | 12.5 µM (active) and 5.32 µM (active) | 4.58 µM (active) and 3.47 µM (active) | 4.69 µM (active) and 2.33 µM (active) | 100 µM (active) | 74.6 µM (active) and 93.5 µM (active) | inactive | inactive | inactive |  |  |  |  |  |  | 
2 | CCC(C)(C)c1ccc(O)cc1 | 13.9 µM (active) and 3.03 µM (active) | 6.43 µM (active) and 3.44 µM (active) | 27.9 µM (active) and 3.07 µM (active) |  |  | inactive | inactive |  | inactive | inactive | inactive | 165 µM (active) and 100 µM (active) |  |  | 
3 | c1ccc2c(c1)Nc1ccccc1S2 | 52.1 µM (active) and 27.9 µM (active) | 12.7 µM (active) and 8.42 µM (active) | 16.7 µM (active) and 5.21 µM (active) | 22.2 µM (active) and 21.7 µM (active) | 27.6 µM (active) and 21.1 µM (active) | inactive | inactive | inactive |  |  |  |  | 4.49 µM (active) |  | 
4 | CC(C)(C)c1ccc(O)cc1 | 34.3 µM (active) and 13.7 µM (active) |  | 14.9 µM (active) and 6.96 µM (active) |  |  |  | inactive | inactive | inactive | inactive | inactive |  |  |  | 
5 | O=S(=O)(c1ccc(O)cc1)c1ccc(O)cc1 | 6.5 µM (active) and 3.07 µM (active) | 1.87 µM (active) and 2.38 µM (active) | 26.9 µM (active) and 5.73 µM (active) | 8.88 µM (active) and 28.6 µM (active) | 33.1 µM (active) and 63.1 µM (active) | inactive | inactive |  |  |  |  |  |  | 8.07 µM (active) | inactive
6 | O=P(Oc1ccccc1)(Oc1ccccc1)Oc1ccccc1 | 7.88 µM (active) | 1.44 µM (active) | 2.82 µM (active) | 4.79 µM (active) | 5.79 µM (active) |  | inactive |  | inactive |  |  | 9.78 µM (active) | 0.303 µM (active) |  | 
